# Data: PubChem BioAssay (NCI)
# Values joined by “and” are separate entries in the source; they are usually repeats but may differ in a detail not shown here. Equal entries are not always repeated. Compounds without any hit were thinned out: in the full panel of roughly 83,000, 20% have a hit.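 Treatment: one concentration, 48 hours, 96-well format. Scoring: percent growth, with anything below 10 considered active.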 A number with no mark means an inactive call. Active and inactive are the calls of the source.
# Test system: MDA-MB-468 breast
# Assay: NCI-60 one-dose screen, 48 h (100 = growth as untreated, 0 = no growth, -100 = all killed)
# Settings: 10 µM unless noted
row,SMILES,growth
1,OCCN1CCCCCCC1,101%
2,CCN1C(=O)N(CC)C2Nn3c(s/c(=C\c4ccccc4Br)c3=O)=NC21 (stereo not given),12.3%
3,CC(=O)C(C)Cc1cc2c(cc1C)C(C)(C)CCC2(C)C (stereo not given),97.6%
4,CC(=O)O[C@@H]1C(=O)N(c2cnccn2)[C@H]1c1ccccc1[N+](=O)[O-],-4.17% (active)
5,COc1ccc(C2=CC(c3cc(OC)c(OC)c(OC)c3)NC(=O)N2)cc1OC (stereo not given),-12.6% (active)
6,CC(C)c1nc(N(C)S(C)(=O)=O)nc(-c2ccc(F)cc2)c1/C=C/C(=O)C[C@@H](O)CC(=O)O,113%
7,Nc1nc(Nc2ccccc2)c2ncn(Cc3cc4c(cc3Br)OCO4)c2n1,14.7%
8,CN(CCn1sc(=O)n(Cc2ccccc2)c1=O)Cc1ccc2c(Cl)cc(Cl)c(O)c2n1,42.4%
9,N#CN1CCC[C@H]1C(=O)N1CCc2c(-c3[nH]nc4ncccc34)cccc21,-19% (active)
10,O=S(=O)(Nc1ccc(I)c(Cl)c1)c1ccc(-c2cnc(C3CC3)o2)cc1,-9.49% (active)
11,CC1=CC(=O)C=CC1(C)C(Cl)(Cl)Cl (stereo not given),98.4%
12,N#CCNc1ccc(C(=O)O)cc1,92.8%
13,O=C(Nc1ccc(N2CCNCC2)cc1)c1[nH]ncc1Nc1cc(Oc2ccccc2)ncn1,34.6%
14,CN1CCN(c2nc(NCCNc3ccnc4cc(Cl)ccc34)c3ccccc3n2)CC1,-51.6% (active)
15,COc1cc(/C=C2\CN(S(=O)(=O)c3ccc(C)cc3)C/C(=C\c3cc(CN4CCOCC4)c(O)c(OC)c3)C2=O)cc(CN2CCOCC2)c1O,-45.9% (active)
16,C(=C(\C1=NCCN1)n1ccc2ccccc21)/c1ccccc1,96.5%
17,O=[N+]([O-])c1ccc(/C=N\NC(=S)Nc2ccc(F)cc2)cc1,104% and 101%
18,C#Cc1cc(OC)c(C(=O)Nc2ccc(F)cc2C(=O)Nc2cccc(S(=O)(=O)C(F)(F)F)c2)cn1,-31.3% (active)
19,Cc1cc(Oc2ccccc2)ccc1Nc1ncnc2ccc(-c3cnc(Cl)c(NS(C)(=O)=O)c3)cc12,-18.9% (active)
20,COc1ccc(/C(C)=C(\c2ccc(Cl)cc2)c2ccc(OCCN3CCCCC3)cc2)cc1,55.5%

row,SMILES,growth
1,CN(C)CCCC1(c2ccc(F)cc2)OCc2cc(-c3csc4ccccc34)ccc21 (stereo not given),-68.5% (active)
2,Nc1ccc(C2=Nc3cccc4cccc(c34)S2)cc1,0.26% (active)
3,COc1cc(OC)cc(C(=O)Nc2cccc(C#Cc3cccc4[nH]nc(N)c34)c2)c1,31.8%
4,CCSCC1CC(O)(c2ccccc2)CC(c2ccc(F)cc2)O1 (stereo not given),8.89% (active)
5,CC1(C)c2ccccc2C(=O)C1(Br)Cc1ccccc1 (stereo not given),45.6%
6,Cn1c(=O)c2c(ncn2CC(=O)Nc2ccc(S(N)(=O)=O)cc2)n(C)c1=O,102%
7,CC(C)N(C(=S)SSC(=S)N(C(C)C)C(C)C)C(C)C,110%
8,CCCCCC[C@@H](O)C/C=C\CCCCCCCC(=O)OCCOC,104%
9,COc1ccc(C2=NN(C(=O)c3cc(OC)c(OC)c(OC)c3)C(c3ccc(C#N)cc3)C2)cc1OC (stereo not given),-25.8% (active)
10,COc1ccc2c(c1)c(-c1nc(-c3c[nH]c4ncccc34)cs1)cn2CCNC(=O)OC(C)(C)C,20%
11,CCOc1ccc([C@H]2C(C(=O)c3ccc(Cl)cc3)C3(N[C@@H]2c2ccccc2)C(=O)Nc2ccc(Br)cc23)cc1 (stereo not given in full),-17.1% (active)
12,COC(=O)c1nc(-c2ccccc2)oc1S(=O)(=O)NCC(c1ccc(Cl)cc1)N1CCOCC1 (stereo not given),29.9%
13,CNC(=O)c1cccnc1,106%
14,CCn1c2ccccc2c2cc(NC(=O)Nc3ccc([N+](=O)[O-])cc3C)ccc21,7.62% (active)
15,C#CCC1(c2ccc(F)c(F)c2)NS(=O)(=O)c2ccccc21 (stereo not given),95.2%
16,CCOC(=O)c1sc2ncnc(Nc3ccc4c(cnn4C(=O)Nc4ccc(C)c(Cl)c4)c3)c2c1C,95.1%
17,NC(N)=N/N=C(/c1ccccc1)c1ccc(N)cc1,119%
18,Cc1cccc(CO)c1,107%
19,Cn1c(=O)c2c(nc(Br)n2CC(=O)Nc2ccc(F)cc2)n(C)c1=O,109%
20,Cc1oc2nc[nH]c(=O)c2c1C(=O)/C=C/c1ccc(Br)cc1,-55.4% (active)
